Test results reported in the antibiotic and cytotoxicity screens of Wong et al. (2023).
About 1,500 (3.8%) of roughly 39,000 compounds were called active. Only a selection was taken, and actives are over-represented in it overall.

Tested on: HSkMC (human skeletal muscle cells)
Assay: cytotoxicity call (relative viability < 0.9)
Details: 10 µM

Row | SMILES | cytotoxicity call
1 | C[C@H](CO)N1C[C@H](C)[C@H](CN(C)CC2CCCCC2)Oc2ccc(NC(=O)Nc3ccc(F)cc3)cc2C1=O | inactive
2 | C[C@@H]1CN([C@@H](C)CO)C(=O)Cc2cc(NS(=O)(=O)c3ccc(Cl)cc3)ccc2O[C@@H]1CN(C)Cc1ccc(-c2ccccc2)cc1 | inactive
3 | Cc1ccc(S(=O)(=O)N(C)C[C@H]2Oc3c(NC(=O)Nc4ccc(C(F)(F)F)cc4)cccc3C(=O)N([C@H](C)CO)C[C@@H]2C)cc1 | inactive
4 | C[C@@H]1CCCCO[C@@H](CN(C)C(=O)C2CCCCC2)[C@H](C)CN([C@@H](C)CO)C(=O)c2cc(NC(=O)Nc3ccc(C(F)(F)F)cc3)ccc2O1 | inactive
5 | CN1CCN(C(=O)C[C@@H]2CC[C@H]3[C@@H](COC[C@@H](O)CN3C(=O)C3CCCC3)O2)CC1 | inactive
6 | C[C@@H]1CN([C@H](C)CO)S(=O)(=O)c2ccc(-c3ccncc3)cc2O[C@@H]1CN(C)S(=O)(=O)c1ccccc1F | inactive
7 | COc1ccc(S(=O)(=O)Nc2ccc3c(c2)C(=O)N([C@@H](C)CO)C[C@H](C)[C@H](CN(C)S(=O)(=O)c2ccccc2)O3)cc1 | inactive
8 | C[C@@H]1CN([C@@H](C)CO)C(=O)c2cc(NC(=O)Nc3ccc4c(c3)OCO4)ccc2O[C@@H]1CN(C)C(=O)Nc1cccc2ccccc12 | active
9 | C[C@@H]1CN([C@@H](C)CO)C(=O)c2cccc(NS(=O)(=O)c3ccc(Cl)cc3)c2O[C@@H]1CN(C)C(=O)Nc1ccc(C(F)(F)F)cc1 | active
10 | C[C@H](CO)N1C[C@H](C)[C@H](CN(C)C(=O)Cc2ccccc2)Oc2ncc(C#CC3(O)CCCC3)cc2C1=O | active
11 | C[C@@H]1CN([C@H](C)CO)C(=O)c2cc(NS(=O)(=O)c3cccs3)ccc2O[C@@H]1CN(C)S(=O)(=O)c1cccs1 | inactive
12 | C[C@@H]1CN([C@@H](C)CO)C(=O)c2cccc(NC(=O)Nc3cccc4ccccc34)c2O[C@@H]1CN(C)S(=O)(=O)c1ccc(Cl)cc1 | inactive
13 | CN1C(=O)c2cc(NC(=O)Nc3ccccc3F)ccc2OC[C@H]2O[C@@H](CC(=O)Nc3cccc(Cl)c3)CC[C@@H]21 | inactive
14 | C[C@H](CO)N1C[C@H](C)[C@@H](CN(C)C(=O)C2CCCCC2)Oc2cc(C#C[C@@H](C)O)ccc2S1(=O)=O | inactive
15 | OCCN1CCOCC1 | inactive
16 | CNC(=O)C[C@@H]1CC[C@@H]2[C@H](COc3ccc(NC(=O)c4ccc(C(F)(F)F)cc4)cc3C(=O)N2C)O1 | inactive
17 | C[C@H]1CN([C@@H](C)CO)C(=O)c2cc(NC(=O)Nc3ccc(F)cc3)ccc2O[C@@H]1CN(C)C(=O)Nc1ccc(C(F)(F)F)cc1 | inactive
18 | Cn1c(Nc2ccc(C(F)(F)F)cc2)nc2cc(Oc3ccnc(-c4ncc(C(F)(F)F)[nH]4)c3)ccc21 | active
19 | O=S(=O)(NCC[C@@H]1CC[C@H](NS(=O)(=O)c2cccc(Cl)c2)[C@@H](CO)O1)c1cccc(F)c1 | inactive
20 | COCC(=O)N1C[C@@H](C)[C@@H](OC)CN(C)C(=O)c2cc(NC(=O)c3ccc(OC)cc3)ccc2OC[C@@H]1C | inactive
21 | COc1ccc(S(=O)(=O)N(C)C[C@@H]2Oc3c(NS(=O)(=O)c4ccc(C)cc4)cccc3C(=O)N([C@@H](C)CO)C[C@@H]2C)cc1 | inactive

Row | SMILES | cytotoxicity call
22 | C[C@@H]1CN([C@H](C)CO)C(=O)Cc2cc(NC(=O)Nc3ccc(C(F)(F)F)cc3)ccc2O[C@H]1CN(C)C(=O)Nc1cccc2ccccc12 | inactive
23 | C[C@@H]1CN([C@@H](C)CO)C(=O)c2cc(C#Cc3ccccc3F)cnc2O[C@H]1CN(C)C(=O)C1CCOCC1 | inactive
24 | C[C@H](CO)N1C[C@H](C)[C@@H](CN(C)C(=O)Nc2ccc(F)cc2)Oc2ccc(NC(=O)Nc3ccc(C(F)(F)F)cc3)cc2CC1=O | inactive
25 | COc1cccc(NC(=O)N(C)C[C@H]2Oc3ncc(C#Cc4cccnc4)cc3C(=O)N([C@@H](C)CO)C[C@@H]2C)c1 | inactive
26 | CO[C@H]1CN(C)C(=O)c2cc(NC(=O)Nc3cccc(Cl)c3)ccc2OC[C@H](C)N(C(=O)Nc2c(C)noc2C)C[C@H]1C | inactive
27 | COc1cc2ncnc(Nc3ccc(F)c(Cl)c3)c2cc1OCCCN1CCOCC1 | inactive
28 | C[C@H]1CCCCO[C@@H](CN(C)C(=O)Nc2ccc3c(c2)OCO3)[C@@H](C)CN([C@@H](C)CO)C(=O)c2cc(NC(=O)c3ccncc3)ccc2O1 | inactive
29 | C[C@@H]1CN([C@@H](C)CO)C(=O)c2cccc(NC(=O)Nc3ccc(C(F)(F)F)cc3)c2O[C@H]1CN(C)Cc1ccc(C(=O)Nc2ccccc2N)cc1 | inactive
30 | C[C@@H]1CN([C@@H](C)CO)C(=O)c2cc(NC(=O)Nc3ccc(C(F)(F)F)cc3)ccc2O[C@H]1CN(C)Cc1ccc(Oc2ccccc2)cc1 | active
31 | C[C@@H]1CN([C@@H](C)CO)C(=O)c2cc(NS(=O)(=O)c3ccc(Cl)cc3)ccc2O[C@@H](C)CCCCO[C@H]1CN(C)S(=O)(=O)c1ccc(F)cc1 | inactive
32 | C[C@H](CO)N1C[C@H](C)[C@@H](CN(C)Cc2ccc(C(F)(F)F)cc2)OCCCC[C@H](C)Oc2ccc(NC(=O)Nc3ccccc3)cc2C1=O | inactive
33 | C[C@H]1CC=CC[C@@H](c2ccc3c(c2)OCO3)NC(=O)[C@H](Cc2ccccc2)N(C)C(=O)c2ccccc2O1 | inactive
34 | C[C@H](CO)N1C[C@H](C)[C@@H](CN(C)Cc2ccc(C(F)(F)F)cc2)OCCCC[C@H](C)Oc2ccc(NS(=O)(=O)c3ccc(F)cc3)cc2C1=O | inactive
35 | C[C@H](CO)N1C[C@H](C)[C@@H](CN(C)C(=O)Nc2cccc3ccccc23)Oc2c(NC(=O)Nc3ccc(C(F)(F)F)cc3)cccc2C1=O | inactive
36 | C[C@H](CO)N1C[C@H](C)[C@H](CN(C)CC2CCCCC2)Oc2ccc(NC(=O)Nc3ccc(C(F)(F)F)cc3)cc2C1=O | active
37 | C[C@@H]1CN([C@H](C)CO)C(=O)c2cc(NS(=O)(=O)c3ccc(Cl)cc3)ccc2O[C@H]1CN(C)Cc1ccc(Oc2ccccc2)cc1 | active
38 | Cc1cc(C(C)(C)CC(C)(C)C)ccc1OCCOCC[N+](C)(C)Cc1ccccc1.[Cl-] | active
39 | Cc1noc(C)c1NC(=O)Nc1ccc2c(c1)CC(=O)N([C@@H](C)CO)C[C@H](C)[C@H](CN(C)S(=O)(=O)c1cccs1)O2 | inactive
40 | C[C@H]1CN([C@@H](C)CO)C(=O)c2cc(NC(=O)Nc3ccc(C(F)(F)F)cc3)ccc2O[C@H]1CN(C)C(=O)Nc1ccc2c(c1)OCO2 | inactive
41 | COc1ccc(CN(C)C[C@H]2OCCCC[C@@H](C)Oc3ccc(NC(=O)Cc4ccccc4)cc3C(=O)N([C@H](C)CO)C[C@@H]2C)cc1 | inactive
42 | Cc1ccc(S(=O)(=O)Nc2ccc3c(c2)CC(=O)N([C@@H](C)CO)C[C@@H](C)[C@@H](CN(C)Cc2ccc(-c4ccccc4)cc2)O3)cc1 | active

Row | SMILES | cytotoxicity call
43 | C[C@@H]1CN([C@@H](C)CO)C(=O)c2cccc(NS(=O)(=O)c3cn(C)cn3)c2O[C@H]1CN(C)C(=O)Nc1ccc2c(c1)OCO2 | inactive
44 | N#C[C@H]1NCc2cnnn2Cc2ccccc21 | inactive
45 | C[C@@H]1CCCCO[C@@H](CN(C)Cc2ccccc2)[C@H](C)CN([C@@H](C)CO)C(=O)c2cc(NC(=O)Nc3cccc4ccccc34)ccc2O1 | inactive
46 | C[C@@H]1CN([C@H](C)CO)C(=O)c2cc(NS(=O)(=O)c3ccc(Cl)cc3)ccc2O[C@@H]1CN(C)Cc1ccc(C(F)(F)F)cc1 | active
47 | C[C@@H]1CN([C@@H](C)CO)C(=O)Cc2cc(NS(=O)(=O)c3cn(C)cn3)ccc2O[C@H]1CN(C)S(=O)(=O)c1ccc(F)cc1 | inactive
48 | C[C@@H]1CN([C@H](C)CO)C(=O)c2cccc(NC(=O)Nc3ccccc3)c2O[C@@H]1CN(C)Cc1ccc(-c2ccccc2)cc1 | inactive
49 | C[C@@H]1CN([C@@H](C)CO)C(=O)Cc2cc(NC(=O)CCCCCC(=O)Nc3ccccc3N)ccc2O[C@H]1CN(C)Cc1ccc(C(F)(F)F)cc1 | inactive
50 | COc1ccc(-c2oc3c(CC=C(C)C)c(O[C@@H]4O[C@H](CO)[C@@H](O)[C@H](O)[C@H]4O)cc(O)c3c(=O)c2O[C@@H]2O[C@@H](C)[C@H](O)[C@@H](O)[C@H]2O)cc1 | active
51 | COc1ccc(-c2cn(CCNC(=O)[C@H](Cc3ccccc3)NS(=O)(=O)c3ccc(C)cc3)nn2)cc1OC | inactive
52 | CCS(=O)(=O)Nc1ccc2c(c1)C(=O)N(C)C[C@@H](OC)[C@@H](C)CN(Cc1nccs1)[C@@H](C)CO2 | inactive
53 | C[C@@H]1CN([C@@H](C)CO)C(=O)c2cccc(NC(=O)Nc3ccc(C(F)(F)F)cc3)c2O[C@H]1CN(C)C(=O)Nc1cccc2ccccc12 | inactive
54 | Cc1ccc(S(=O)(=O)Nc2ccc3c(c2)C(=O)N([C@@H](C)CO)C[C@@H](C)[C@@H](CN(C)S(=O)(=O)c2ccc(C)cc2)OCCCC[C@H](C)O3)cc1 | inactive
55 | C[C@@H]1CN([C@H](C)CO)C(=O)c2cccc(NC(=O)NC3CCCCC3)c2O[C@@H]1CN(C)C(=O)Nc1ccc(C(F)(F)F)cc1 | inactive
56 | C=C1[N-]O[N+](O)=C1CN(Cc1c(C)no[n+]1[O-])OC(C)=O | inactive
57 | NNC(=O)c1cc2ccccc2[nH]1 | inactive
58 | COc1cccc2c1C(=O)c1c(O)c3c(c(O)c1C2=O)C[C@](O)(C(C)=O)C[C@H]3O[C@H]1C[C@@H](N)[C@@H](O)[C@@H](C)O1 | active
59 | CC(NCCc1ccc(O)cc1)C(O)c1ccc(O)cc1.Cl (stereo unspecified) | inactive
60 | COc1ccc(C(=O)CC(=O)c2ccc(C(C)(C)C)cc2)cc1 | active
61 | Cc1noc(C)c1NC(=O)N(C)C[C@H]1Oc2c(NC(=O)Nc3ccc(C(F)(F)F)cc3)cccc2C(=O)N([C@H](C)CO)C[C@H]1C | inactive
